Hit rate of the full screen: of about 52,000 compounds, about 1,700 (3.3%) were called active. The sample as a whole holds a higher share of actives than the screen did. A number with no mark means an inactive call. Rule as the data show it: active = survival mostly below about 52% (no sharp cut-off); inactive = mostly above about 56%.
The molecules below were run on Wild type (assay: growth inhibition of S. aureus wild type versus tarO mutant, primary screen, teichoic acid synthesis inhibitors, RN4220, OD600 (AID 463173)). Details: S. aureus RN4220 wild type/DeltatarO growth, OD600, 18 h, stronger effect = lower value, screened at 18.75 µg/mL (by protocol).

SMILES | survival
Cc1ccc(-c2nc3c(C)cccn3c2Nc2ccccc2C)s1 | -2% (active)
O=C(Nc1ccc2nc(SCCOc3ccccc3Cl)sc2c1)c1cccs1 | 72%
COc1cccc(-c2cc(C(=O)NCc3ccc(F)cc3)no2)c1 | 71%
COc1ccc(OC)c(CNCc2c(C(=O)O)n(Cc3cccc(F)c3)c3cc(OC)ccc23)c1 | -3% (active)
CCOCCCn1c(SCC(=O)NCc2ccccc2)nc2c(sc3ccccc32)c1=O | -6% (active)
COc1ccc(CNC(=O)c2cc3c(s2)-c2ccccc2OC3)cc1 | 92%
COc1cc2nc(C3CCC3)n(NC(=O)c3ccccc3C)c(=O)c2cc1OC | 115%
COc1ccc(C(=O)NCC(c2ccc3c(c2)OCO3)N2CCN(C)CC2)cc1 (centres undefined) | 60%
CCc1cccc(NC(=O)C2CCN(S(=O)(=O)c3cccc(-c4noc(C)n4)c3)CC2)c1 | 80%
CCn1nnc2cc(C(=O)Nc3cccc(Cl)c3)ccc21 | 87%
Fc1ccc(CNc2nc(-c3ccc(Cl)cc3)cc(C(F)(F)F)n2)cc1 | -5% (active)
Cc1ccc(-c2nc(CS(=O)CC(=O)NCc3ccccc3Cl)c(C)o2)cc1 (centres undefined) | 72%
CCOC(=O)c1scc(-c2ccc(C)cc2)c1S(=O)(=O)Nc1ccc(F)c(F)c1 | 72%
COc1ccc(NC(=O)c2cc3c(=O)n(Cc4cccnc4)ccc3nc2C)cc1Cl | 124%
CC1=C(C(=O)Nc2ccccc2)C(c2ccc(O)cc2)n2nc(-c3ccc(Cl)cc3)nc2N1 (centres undefined) | 82%
COc1ccccc1OC(C)C(=O)N1CCC(c2nc3ccccc3s2)CC1 (centres undefined) | -2% (active)
Cc1ccccc1CN1c2ccccc2-c2nc(SCC(=O)NCCc3ccccc3)ncc2S1(=O)=O | 53%
COc1cc2ccccc2cc1C(=O)Nc1cccc(-c2nc3cc(C)c(C)cc3o2)c1 | 58%
Cc1cccc(-c2nc(CN3CCCC(C(=O)N4CCN(c5cc(Cl)ccc5C)CC4)C3)c(C)o2)c1 (centres undefined) | 75%
N#C/C(=C/C=C/c1ccco1)c1nc2ccccc2[nH]1 | 113%
CC1CCc2c(sc3nnn(Cc4ccccc4Cl)c(=O)c23)C1 (centres undefined) | 16%
O=C1OC(c2ccccc2)=N/C1=C1\OC(=O)c2ccccc21 | 104%
Cc1ccc(OCC(=O)Nc2cccc(OCc3cc(=O)n4cccc(C)c4n3)c2)cc1C | 124%
COc1ccc(-c2nc3ccccc3o2)cc1NC(=O)CSc1ccc(Cl)cc1 | 73%

SMILES | survival
Cc1nc(SCC(N)=O)c2c3c(sc2n1)CCCC3 | 90%
Cc1ccc(NC(=O)N2CCc3c([nH]c4ccccc34)C2c2ccccc2F)c(Cl)c1 (centres undefined) | 82%
Cc1ccc2nc(Cl)c3cc(C(=O)N4CCCCC4)sc3c2c1 | -2% (active)
COc1ccc(OC)c(CNS(=O)(=O)c2ccc(-c3cc(C(F)(F)F)on3)s2)c1 | -6% (active)
COC(=O)c1cc2oc3ccccc3c2n1CC(=O)Nc1ccc(C)cc1C | 86%
CCOC(=O)c1cnc2c(ccc3ccccc32)c1Nc1ccc(OC)cc1OC | 6% (active)
COc1ccc(/C=C/C(=O)Nc2ccc3nc4c(c(Nc5ccccc5OC)c3c2)CCCC4)cc1 | 93%
Cc1ccc(Cn2c(C(=O)O)c(CNC3CCCCCC3)c3ccc(C)cc32)cc1 | 74%
CCc1cccc(NC(=O)c2c(C)oc3nc(C)nc(N4CCCC4)c23)c1 | 101%
O=C(NCC(c1cccs1)S(=O)(=O)c1cccs1)c1ccccc1 (centres undefined) | 70%
CN1CCc2c(sc3c2C(=O)NC(c2ccc(OC(=O)c4ccc(Cl)cc4)cc2)N3)C1 (centres undefined) | 75%
COCCCn1c(SCc2ccccc2F)nc2c(sc3ccccc32)c1=O | 98%
Cc1ccc(C)c(Oc2nc3c(c(=O)n(C)c(=O)n3C)n2Cc2ccccc2)c1 | 73%
CC1CCc2c(sc(NC(=O)CCCOc3ccc(C(C)(C)C)cc3)c2C(N)=O)C1 (centres undefined) | 79%
Cc1ccc(C)c(S(=O)(=O)n2nnc3ccccc32)c1 | 104%
COc1ccc(Oc2nc3c(c(=O)n(C)c(=O)n3C)n2Cc2ccccc2Cl)cc1 | 75%
COc1ccc(CCN2CC(C(=O)NCCc3ccc(C)cc3)CC2=O)cc1OC (centres undefined) | 60%
COc1ccc(CCNC(=O)c2ccc3nc(CCc4ccccc4)oc3c2)cc1OC | 10% (active)
Cc1ccc2ccc3cc(C(=O)N4CCN(c5ccccc5F)CC4)nc3c2[nH]1 | 78%
CN1/C(=C2/SC(=O)N(Cc3ccccc3)C2=O)Sc2ccccc21 | 118%
Cn1c(SCCN2CCCC2)nnc1-c1ccncc1 | 112%
Cc1ccc(N2C(=O)CSC23C(=O)N(CC(=O)Nc2ccc(C(C)C)cc2)c2ccccc23)cc1C (centres undefined) | 80%
Cc1ccc(OCCn2c(COc3ccc(Cl)cc3)nc3ccccc32)cc1 | 74%
COc1cccc(N2CC(NC(=O)CCCc3ccccc3)CC2=O)c1 (centres undefined) | 88%

SMILES | survival
Cc1c(C(=O)Nc2ccccc2Br)oc2ccc(S(=O)(=O)N3CCOCC3)cc12 | 113%
Cc1oc(-c2ccc(Cl)cc2)nc1CS(=O)CC(=O)N1CCN(c2cccc(C(F)(F)F)c2)CC1 (centres undefined) | 80%
COc1ccc(-c2cc(C(F)(F)F)nc(SCC(=O)NCc3ccc(OC)c(OC)c3)n2)cc1 | 97%
O=C(CSc1ncc(CO)n1Cc1ccc(F)cc1)NCc1ccco1 | 134%
Cc1nc2ccccc2n1C(C)c1ccccc1 (centres undefined) | 111%
COc1ccc(CCNC(=O)Cn2nc(C)n3c(cc4occc43)c2=O)cc1OC | 86%
CCc1ccc(NC(=O)N(Cc2c[nH]c3ccccc23)C2CCCCC2)cc1 | 93%
CCN1CCC(N(Cc2ccc(F)cc2)C(=O)Nc2ccc(C)c(F)c2)CC1 | 87%
COc1ccc(-c2ccnc3c(-c4ccc(F)cc4)c(C)nn23)cc1OC | 79%
CCOC(=O)c1ccc2ncc(C(=O)OCC)c(Nc3ccc(C)c(Br)c3)c2c1 | 72%
Cc1cc(C)cc(Nc2ncnc3sc4c(c23)CCCC4)c1 | -3% (active)
c1ccc2c(c1)ncn2CCn1cnc2ccccc21 | 104%
CCCCNC(=O)C1CCN(c2nc3ccccc3nc2C(F)(F)F)CC1 | 82%
CCOc1ccc(-n2c(-c3ccc(Br)cc3)cc3c2CC(C)(C)CC3=O)cc1 | 8% (active)
COc1ccc(C(=O)Nc2ccccc2-c2nc3ccccc3s2)cc1OC | -6% (active)
CCN(C(=O)Cn1ncc2c(=O)oc3ccc(C)cc3c21)c1cc(OC)ccc1OC | 86%
OCc1cnc(SCc2ccc(F)cc2)n1Cc1ccc(F)cc1 | 85%
CCOC(=O)c1c(C)[nH]c(C)c1S(=O)(=O)N1CCC(C(=O)NCc2ccc(F)cc2)CC1 | 1% (active)
CCn1c(CN2CCCCC2)nc2cc(NC(=O)COc3ccc([N+](=O)[O-])cc3)ccc21 | 79%
COc1cc2[nH]c(=O)n(CCCC(=O)NCc3ccc(Cl)cc3)c(=O)c2cc1OC | 90%
CCCc1nn2c(=O)cc(COC(=O)c3cccc(NC(=O)c4ccc(OCC)cc4)c3)nc2s1 | -2% (active)
CCOc1ccc(-c2cnc(NCc3ccc(OC)cc3OC)n2C)cc1 | 68%
CC(=O)N1CCCC1c1nc2ccccc2n1Cc1cccc(C)c1 (centres undefined) | 85%
CN(C)C(=O)C1Cc2ccccc2CN1S(=O)(=O)c1ccc(F)cc1 (centres undefined) | 105%

SMILES | survival
COc1ccc(CNS(=O)(=O)c2ccc(F)c(C(=O)Nc3c(C)cc(C)cc3C)c2)cc1 | 80%
COc1ccc(CC(=O)Nc2cc(-c3cn4cccnc4n3)ccc2C)cc1OC | 85%
Nc1cccc2c1C(=O)N(CC(=O)O)C2=O | 104%
Cc1ccc(N2CCN(C(=O)c3cn(C)c4ccc(S(=O)(=O)N5CCCC5)cc4c3=O)CC2C)cc1 (centres undefined) | 134%
COc1cccc(-c2ccc3c(N)c(C(=O)c4ccc(F)cc4)sc3n2)c1 | 10% (active)
Cc1cccc(NC(=O)CSc2nc3ccccc3nc2N2CCOCC2)c1C | 65%
CCC(C(=O)NCCc1ccc(Cl)cc1)n1ccc2cc(S(=O)(=O)N3CCCCC3)ccc21 (centres undefined) | 101%
Cc1ccc(Sc2c(C)nn(C(=O)COc3ccc(F)cc3)c2C)cc1 | 85%
COc1ccc(NC(=O)c2ccco2)cc1NC(=O)c1ccc(C)c(C)c1 | 69%
Cc1oc(-c2ccc(Cl)cc2)nc1CN1CCCC(C(=O)NCc2ccc(Cl)cc2)C1 (centres undefined) | 85%
CCN(C(=O)c1sc2nc3n(c(=O)c2c1C)CCCCC3)c1ccc(OC)cc1 | 83%
Cc1ccc(CSc2ccc3nnc(CCNS(=O)(=O)c4ccc(C)cc4)n3n2)cc1 | 82%
O=C1CC2CCCC(CN1)N2CC(=O)NCc1ccco1 (centres undefined) | 104%
CCCCNc1nc2c(c(=O)n(Cc3ccc(Cl)c(Cl)c3)c(=O)n2C)n1C | 1% (active)
CSc1nnc2n(-c3cccc(C)c3)c(=O)c3c4c(sc3n12)CCCC4 | 79%
COc1ccc(CNC(=O)c2ccc(-c3nc(CSc4ccccc4)c(C)o3)cc2)cc1OC | 77%
CCOC(=O)CC(NC(=O)CCc1c(C)nc2cc(-c3ccccc3)nn2c1C)c1ccc(C)cc1 (centres undefined) | 128%
Cc1ccccc1Cn1c2ccccc2c2cnn(CC(=O)N3CCC(C)CC3)c(=O)c21 | 12% (active)
Cc1ccccc1Nc1c(-c2ccc(N3CCOCC3)cc2)nc2cccc(C)n12 | 59%
CCN1CCN(C(c2ccc(F)cc2)c2sc3nc(-c4ccco4)nn3c2O)CC1 (centres undefined) | 131%
CC(=O)Nc1ccc(NC(=O)CSc2nc3ccccc3nc2N2CCC(C)CC2)cc1 | 80%
CCOC(=O)c1cnc2ccc(C(=O)OC)cc2c1Nc1ccc(N2CCOCC2)cc1 | 115%

From PubChem BioAssay AID463173 (ICCB-Longwood Screening Facility, Harvard Medical School, 2010)
